From PubChem BioAssay (NCI)
Compounds without any hit were thinned out: in the full panel of roughly 83,000, 20% have a hit.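 Method: cells in 96-well plates; compound added at one concentration; 48 h incubation; percent growth measured; values under 10 scored active.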 Active and inactive are the calls of the source.

How the values were obtained:
Assay in all cases: NCI-60 one-dose screen, 48 h (100 = growth as untreated, 0 = no growth, -100 = all killed)
Settings in all cases: 10 µM unless noted
[1] = tested on: SK-MEL-2 melanoma
[2] = tested on: EKVX NSCLC
[3] = tested on: SN12C renal
[4] = tested on: UO-31 renal
[5] = tested on: TK-10 renal
[6] = tested on: ACHN renal
[7] = tested on: A498 renal
[8] = tested on: CCRF-CEM leukemia
[9] = tested on: MOLT-4 leukemia
[10] = tested on: SR leukemia
[11] = tested on: RPMI-8226 leukemia
[12] = tested on: OVCAR-8 ovarian
[13] = tested on: OVCAR-5 ovarian
[14] = tested on: OVCAR-4 ovarian
[15] = tested on: SK-OV-3 ovarian
[16] = tested on: IGROV1 ovarian
[17] = tested on: OVCAR-3 ovarian
[18] = tested on: HS 578T breast
[19] = tested on: NCI/ADR-RES ovarian
[20] = tested on: T-47D breast

Measured: growth

O=C(CCl)N1CCCc2ccccc21
inactive: [1] 110% | [2] 96.4% | [3] 93.8% | [4] 82.8% | [5] 102% | [6] 101% | [7] 94.5% | [8] 96.8% | [9] 93.5% | [10] 101% | [11] 102% | [12] 107% | [13] 99.2% | [14] 102% | [15] 119% | [16] 106% | [17] 94.9% | [18] 105% | [19] 96.8% | [20] 106%

CC(C)Cc1cc(CNC(=O)C2[C@H]3CN(C(=O)c4ccccc4)C[C@@H]23)nn1-c1ccccc1 (stereo not given in full)
inactive: [1] 83.8% | [2] 92.8% | [3] 99.1% | [4] 74.9% | [5] 73.2% | [6] 92.2% | [7] 96.6% | [8] 89.7% | [9] 80.6% | [10] 90.4% | [11] 84.7% | [12] 77.9% | [13] 97.9% | [14] 104% | [15] 76.8% | [16] 107% | [17] 100% | [18] 97.9% | [19] 93.8% | [20] 74.2%

COc1ccc(OCC(=O)OC(C)C)cc1
inactive: [1] 109% | [2] 99% | [3] 96.8% | [4] 89.6% | [5] 92.9% | [6] 108% | [7] 92% | [8] 112% | [9] 91.1% | [10] 91.9% | [11] 106% | [12] 105% | [13] 99.6% | [14] 101% | [15] 112% | [16] 103% | [17] 99.1% | [18] 100% | [19] 93.3% | [20] 101%

C=C(C)[C@@H]1CC[C@]2(C(=O)n3ccnc3)CC[C@]3(C)[C@H](CC[C@@H]4[C@@]5(C)CCCNC(C)(C)[C@@H]5CC[C@]43C)[C@@H]12
active: [8] 0.353% | [9] -15.9% | [10] -33% | [11] -51.3%
inactive: [1] 53.5% | [2] 61.9% | [3] 29.6% | [4] 43.8% | [5] 70.5% | [6] 46.6% | [7] 84% | [12] 62.8% | [13] 74.9% | [14] 38.3% | [15] 61.9% | [16] 20.4% | [17] 30.9% | [18] 47.4% | [19] 32.9% | [20] 11.4%

COc1cc(/C=C/C(=O)c2cccs2)ccc1OCc1ccc(Cl)nc1
inactive: [1] 96.7% | [2] 94.8% | [3] 81.1% | [4] 57.2% | [5] 111% | [6] 102% | [7] 100% | [8] 61.9% | [9] 86.6% | [10] 20.5% | [11] 17.5% | [12] 80.2% | [13] 88.9% | [14] 101% | [15] 105% | [16] 76.8% | [17] 67.9% | [18] 104% | [19] 69.6% | [20] 77.1%

C=C(C)[C@@H]1CC[C@]2(C(=O)O)CC[C@]3(C)[C@H](CC[C@@H]4[C@@]5(C)C[C@@H](CC#Cc6ccc(Cl)cc6)C(=O)C(C)(C)[C@@H]5CC[C@]43C)[C@@H]12
inactive: [2] 40% | [3] 27.8% | [4] 60.5% | [5] 59.7% | [6] 48.2% | [8] 27.9% | [9] 26.7% | [10] 49.9% | [11] 22.5% | [12] 48.1% | [13] 70.9% | [14] 29.1% | [15] 61.5% | [16] 70.1% | [17] 46.6% | [18] 55.3% | [19] 71.7% | [20] 39.4%
active: [1] -18.9% | [7] -15.1%

C#Cc1cccc(Nc2ncnc3ccc(NC(=O)c4ccccc4)cc23)c1
inactive: [1] 85.3% | [2] 52.3% | [3] 76.6% | [4] 56% | [5] 26.1% | [6] 39.6% | [7] 65.4% | [8] 89.7% | [9] 59.5% | [10] 61.8% | [11] 64.6% | [12] 81.1% | [13] 83.4% | [14] 80.4% | [15] 75.3% | [16] 33.7% | [17] 66.2% | [18] 102% | [19] 69.8% | [20] 61.4%

Cc1ccc(C2=N[C@H]3CCC[C@@H]3N(c3ccccc3)C(C(Cl)Cl)=N2)cc1
inactive: [1] 96.8% | [2] 98.4% | [3] 107% | [4] 81.9% | [5] 100% | [6] 98% | [7] 112% | [8] 96.4% | [9] 94.3% | [10] 95.8% | [11] 111% | [12] 113% | [13] 91.3% | [14] 96.9% | [15] 111% | [16] 98.7% | [17] 103% | [18] 100% | [19] 97.9% | [20] 106%

CCCNc1nc(C)[nH]c(=O)c1S
inactive: [1] 95.6% | [2] 120% | [3] 186% | [4] 90.8% | [5] 135% | [6] 94.7% | [7] 180% | [8] 106% | [9] 96.3% | [10] 101% | [11] 87.4% | [12] 105% | [13] 113% | [14] 105% | [15] 134% | [16] 102% | [17] 106% | [18] 137% | [19] 109% | [20] 98.6%

COc1cc(F)c(-c2nc3c(C)cccc3n2Cc2c(F)cccc2F)c(F)c1
inactive: [1] 93.6% | [2] 87.9% | [3] 92.1% | [4] 72.2% | [5] 90.5% | [6] 101% | [7] 87% | [8] 98.6% | [9] 60.6% | [10] 88.3% | [11] 68.2% | [12] 90.5% | [13] 94.6% | [14] 77.6% | [15] 90.5% | [16] 69.4% | [17] 96.2% | [18] 91.6% | [19] 77.9% | [20] 71.4%

COc1cccc(NC(=O)Nc2ccc(Nc3ncnc4[nH]c(C)c(C)c34)cc2)c1
inactive: [1] 104% | [2] 96.5% | [3] 95% | [4] 85.2% | [5] 112% | [6] 102% | [7] 107% | [8] 86.1% | [9] 78.8% | [10] 91.1% | [11] 90.8% | [12] 91.7% | [13] 114% | [14] 109% | [15] 102% | [16] 115% | [17] 113% | [18] 83.9% | [19] 107% | [20] 89.8%

NC(=O)C(O)(c1ccccc1)c1ccccc1
active: [17] -48.6%
inactive: [1] 105% | [2] 100% | [3] 99% | [4] 93.8% | [5] 97.3% | [6] 108% | [7] 84.9% | [8] 87.9% | [9] 98.6% | [10] 83% | [11] 93.2% | [12] 98.2% | [13] 110% | [14] 101% | [15] 97.2% | [16] 111% | [18] 97.1% | [19] 102% | [20] 90.1%

COc1ccc(Sc2[nH]c(C(C)=O)c3ccccc23)cc1
active: [7] -0.948% | [10] 8.36%
inactive: [1] 57.8% | [2] 30.9% | [3] 87.5% | [4] 73.5% | [5] 58.9% | [6] 80.9% | [8] 39.6% | [9] 48.5% | [11] 41.4% | [12] 88% | [13] 94.1% | [14] 71.2% | [15] 19% | [16] 83.6% | [17] 68.3% | [18] 83.9% | [19] 40.8% | [20] 56.5%

COc1ccc2cc(/C=C3\N=C(c4cc(OC)c(OC)c(OC)c4)OC3=O)c(OC)nc2c1
inactive: [1] 106% | [2] 103% | [3] 94.2% | [4] 95.8% | [5] 106% | [6] 101% | [7] 99.5% | [8] 111% | [9] 94.8% | [10] 95.8% | [11] 104% | [12] 98.4% | [13] 108% | [14] 101% | [15] 96.5% | [16] 109% | [17] 109% | [18] 97.2% | [19] 105% | [20] 96.5%

COC(=O)c1cc2c3c(cc(O)c2[nH]1)N(C(=O)C1Cc2cc(OC)c(OC)c(OC)c2N1)CC3CCl (stereo not given)
active: [1] -43% | [2] -31.5% | [3] -88.9% | [4] -97.8% | [5] -89.5% | [6] -56.1% | [7] -42.8% | [8] 5.91% | [9] -11.7% | [10] 8.12% | [11] -13.2% | [12] -50.5% | [13] -61.1% | [14] -98.7% | [15] -44.9% | [16] -10.6% | [17] -83% | [18] 1.21% | [19] -34.6% | [20] -48.9%
